Screens: PubChem, National Center for Advancing Translational Sciences (NCATS)
HTT ATP protect: cytoprotection in Huntington HTT-Q103 PC12 cell model; PC12 HTT-Q103 induced, cytoprotection, ATP luminescence, 40 h; Potency, µM (doses to about 56.4 µM), without a hit: cytoprotection (ATP increase), actives largely listed as activators; actives 0.14% (n = 230,000); AID 1471; further: % of control where 0% means no effect; nearly all actives have a fitted effect of over 45% in size
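PC12 cells with ecdysone-inducible HTT exon 1 Q103-GFP, induced with 100 nM tebufenozide and co-treated with library compounds in a dose series (1536-well, 1500 cells/well). Cytoprotection read as ATP content by ATPlite luminescence.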
NPSR antag: neuropeptide S receptor (human) antagonism, cAMP; Q6W5P4; CHO-NPSR cells, cAMP TR-FRET, antagonist mode; Potency, µM (top dose mostly 38.3 µM), without a hit: at the highest dose activity change, negative = inhibition, most hits filed as inhibitors; actives 1% (n = 220,000); AID 1461; further: on the % scale 0 is the no-effect control and ±100 the full control effect; nearly all actives have a fitted effect of over 50% in size
Target sequence (Q6W5P4 whole entry, looked up): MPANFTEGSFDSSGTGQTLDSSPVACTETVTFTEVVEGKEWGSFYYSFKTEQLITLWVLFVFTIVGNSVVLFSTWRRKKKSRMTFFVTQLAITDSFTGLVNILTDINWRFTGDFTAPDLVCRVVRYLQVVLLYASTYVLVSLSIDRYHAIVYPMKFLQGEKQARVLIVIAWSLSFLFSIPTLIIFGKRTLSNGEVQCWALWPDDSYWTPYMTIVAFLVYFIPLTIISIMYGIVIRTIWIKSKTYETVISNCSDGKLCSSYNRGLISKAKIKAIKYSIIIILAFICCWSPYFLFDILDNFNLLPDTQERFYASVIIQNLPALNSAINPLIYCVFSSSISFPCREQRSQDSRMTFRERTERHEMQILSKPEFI
IMPase Li cell: IMPase inhibition in cells with lithium potentiation. AID 1457. actives 0.35% (n = 210,000). CHO-M1 cells, IP1 TR-FRET (IP-One), carbachol + lithium. Potency, µM (doses to about 59.4 µM), inactives show at the highest dose activity, negative = IMPase inhibition, hits mostly inhibitors;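 further: IP1 builds up when IMPase is blocked and the TR-FRET signal falls; plate controls were basal vehicle for no effect and high inhibitor control for full effect; nearly all actives have a fitted effect of over 50% in size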
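Steps: plate 2000 CHO-M1 cells per well and culture 16–30 h; add compound and lithium; incubate 30 min, 37C; add d2-IP1 tracer and Eu cryptate anti-IP1 antibody in lysis buffer; read after 10 min at room temperature.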
HTT aggregate: mutant huntingtin aggregation inhibition | PC12 HttQ103-GFP aggregates, Acumen cytometry, 40 h | Potency, µM (doses to about 46.1 µM), inactives show at the top dose activity change, negative = inhibition, hits mostly inhibitors | actives 1.1% (n = 220,000); further: on the % scale 0 is the no-effect control and ±100 the full control effect; nearly all actives have a fitted effect of over 60% in size
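PC12 cells with ecdysone-inducible HTT exon1 Q103-GFP, induced by 100 nM tebufenozide, given compounds in a concentration series. GFP aggregates (1–25 um, 6 SD above background) counted in lysates by laser-scanning cytometry, 488 nm excitation.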
ERK EGF block: inhibitors of EGF-stimulated ERK signaling pathway; HEK293-V1b, EGF-stimulated phospho-ERK AlphaScreen; Potency, µM (doses to about 11.5 µM), for the others: at the highest dose activity change, negative = inhibition, hits mostly inhibitors; AID 1454; actives 0.41% (n = 130,000);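 further: plate controls were stimulated vehicle wells for no effect and unstimulated vehicle basal for full effect; nearly all actives have a fitted effect of over 55% in size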
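In this qHTS, HEK293 cells with stable type-1 vasopressin (V1b) receptor were exposed to compound at 37C for 30 min, stimulated 5 min with EGF at 25 nM, lysed, and probed for phospho-ERK by AlphaScreen.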
The depositor's hits bear a star; ? = inconclusive; . = no result shown; [ ] = another dose, or the depositor's remark. Sampled rows, rich in hits. Any-hit rate of the full collection: about 1.9%. The call rests on the fitted dose curve; in most records, active means well fitted curve in the direction sought with a large enough effect; inconclusive means small, poorly fitted or top-dose-only effect, or another doubt; inactive means no such curve, though single readings can be large; an effect the other way counts as inactive or inconclusive. Potency means the concentration at half of the fitted maximal effect.

SMILES	HTT ATP protect	NPSR antag	IMPase Li cell	HTT aggregate	ERK EGF block
N#Cc1ccc(NC(=O)Nc2ccc(Oc3ccc(NC(=O)Nc4ccc(C#N)cc4)cc3)cc2)cc1	-4%[10 µM]	54%	.	-18%[9.22 µM]	32µM*
CC(=O)OC[C@@H]1O[C@H](C/C=N\OC[C@@H](O)[C@H]2O[C@H]3OC(C)(C)O[C@H]3[C@@H]2O)C=C[C@@H]1OC(C)=O	4%[10 µM]	.	.	.	.
Cc1ccc(-c2csc(NC(=S)NC(=O)/C=C/c3ccco3)n2)cc1	-65%	10µM*	11%[38.3 µM]	11%	.
Cc1cccc(N2C(=O)CC(SC(=Nc3ccccc3)Nc3ccccc3)C2=O)c1 (centres undefined)	.	-28%[46.1 µM]	4%	3.2µM*	.
Cc1ccccc1C(=O)Nc1nnc(-c2ccc(F)cc2)o1	-47%	-10%[46.1 µM]	1%[38.3 µM]	10µM*	.
COc1ccc(OCc2n(CC(=O)OC3CC(C)CCC3C(C)C)c3ccccc3[n+]2C)cc1 (centres undefined)	-50%[10 µM]	10µM*	.	-19%[9.22 µM]	?
Cc1ccc(NC(=O)Nc2ccc(C(=O)N3CCOCC3)cc2)cc1	1%	-2%[46.1 µM]	12%[38.3 µM]	-17%	.
CCC/C=C(\CCC)C(NC(=O)c1cccs1)c1ccc(C(F)(F)F)cc1 (centres undefined)	-36%	.	6%	.	0%
CC(C)[C@@H](CC(=O)N[C@@H]1CCNC[C@H]1C(=O)N[C@H](CC(=O)N[C@@H](CCC(=O)O)CC(=O)O)Cc1c[nH]c2ccccc12)NC(=O)C[C@H](Cc1ccccc1)NC(=O)[C@@H]1CCCC[C@H]1N	0%[1.9 µM]	.	16%	.	-10%
CCSc1ccc(C(=O)Nc2cccc(C)n2)cc1[N+](=O)[O-]	7%[10 µM]	9%	3%	-9%	-7%
CCOC(=O)c1oc2ccc(S(=O)(=O)n3nc(-c4ccc(OC)cc4)cc3N)cc2c1C	16%	6%	2%	3%	6%
CCCCCc1ccc(OCCOCCn2c[n+](C)c3ccccc32)c(CCCCC)c1	-85%	-54%	9%	11µM*	?
CCCCCCC(O)C/C=C/CCCCCCCC(=O)O (centres undefined)	0%	.	.	1%	.
O=[N+]([O-])c1ccc(Oc2ccc(F)cc2)c2ccncc12	-3%	-4%[46.1 µM]	32%[38.3 µM]	10µM*	.
COc1ccc(NC(=O)c2ccc(C#N)cc2)cc1NS(=O)(=O)c1ccc(F)cc1	1µM*	7%	1%	24%	10%
CCN(CC)Cc1c(O)c(Cl)cc2c3c(c(=O)oc12)CCCC3	-15%	-2%[46.1 µM]	13µM*	16%	.
N#Cc1cc2c(nc1SCc1ccccc1)CCC2	-9%[10 µM]	?	?	6%	2%
O=c1c2ccccc2nc2n1C(CSCc1ccc(Cl)cc1Cl)CS2 (centres undefined)	-41%	-1%[46.1 µM]	8%[38.3 µM]	8.9µM*	.
COc1cccc(/C=N/NC(=O)c2ccc(=O)n(C)c2)c1O	-84%[10 µM]	8%	7%	7.9µM*	3%
O=C(CCc1nc2ccccc2n1-c1ccccc1)NCCO	5%[10 µM]	6%	4%	-11%	-4%
CCN(CC)S(=O)(=O)c1ccc2c3c(cccc13)C(=O)N2	-5%	-4%[46.1 µM]	7%[38.3 µM]	1.6µM*	.
CC(=O)c1c(O)cc(C)n(Nc2nc(C)cc(C)n2)c1=O	-2%	-11%[46.1 µM]	4%[38.3 µM]	1.3µM*	.
CCCn1c(=O)c(C(=O)NNS(=O)(=O)c2ccc(Cl)cc2)c(O)c2ccccc21	-7%[10 µM]	-4%	1%	14µM*	5%
CC(C)C(=O)Nc1cccc(C(=O)N2CCCCC2C)c1 (centres undefined)	-5%	-8%[46.1 µM]	16%[38.3 µM]	10µM*	.
CC1CCC2C(C)(C)C3CC12CC[C@]3(C)O (some centres undefined)	.	.	-4%	.	?
SMILES	HTT ATP protect	NPSR antag	IMPase Li cell	HTT aggregate	ERK EGF block
Cn1c(SCC(=O)Nc2ccc3c(c2)OCCO3)nnc1-c1ccccn1	-2%	-3%[46.1 µM]	13%[38.3 µM]	-18%	.
COC(=O)C1C(=O)c2c([nH]c(C(=O)OCC3CCCO3)c2C)CC1C (centres undefined)	-10%	13µM*	25%[38.3 µM]	-23%	.
Cc1cc(NC(=O)CSc2nc(-c3cccs3)cc(C(F)(F)F)n2)no1	6%[10 µM]	-15%[46.1 µM]	6%[38.3 µM]	-18%	.
O=C(CCCCCn1c(=S)[nH]c2ccc(N3CCOCC3)cc2c1=O)NCc1ccc2c(c1)OCO2	.	-59%	?	28%	1%
CC(C)[C@@H]1O[C@H](/C=C\c2ccccc2)OCC1(C)C	-8%[10 µM]	.	.	.	.
CN(CCCC[C@H](CNCc1ccc(-c2ccccc2)cc1)N1C[C@H](c2ccccc2)N(CCc2ccc(Cl)c(Cl)c2)C(=O)C1=O)Cc1ccc(-c2ccccc2)cc1	-24%[10 µM]	10µM*	.	?	?
CCCCCCCCCCn1c2c(c(=N)c3c1CCC3)CCC2	-108%	?	19%[38.3 µM]	1µM*	.
O=C(c1ccc(S(=O)(=O)c2cccc(Cl)c2)c([N+](=O)[O-])c1)N1CCN(c2ccccn2)CC1	-205%	7%	13%	11µM*	?
COc1cccc(Nc2ncc3nc(C)c(=O)n(-c4ccccc4)c3n2)c1	-9%	.	4%	.	.
Cn1cc(C(=O)[C@@H]2CCc3[nH]cnc3C2)c2ccccc21	9%	.	.	4%	.
CCOc1ccc(Br)cc1C(=O)Nc1ccc(C(=O)NCC(C)C)cc1	.	?	10µM*	26%	13%
O=C(c1ccc(Cl)cc1)N1CCC(O)(CSc2ccc(Cl)cc2Cl)CC1	37%[10 µM]	?	38%[38.3 µM]	10µM*	.
CC1CCC(O)C/C1=C\C=C1/CCCC2(C)C1CCC2C(C)/C=C/C(C)C(C)C (centres undefined)	-13%	.	.	-18%	.
COc1ccc2cc(-c3cc(C(=O)O)c4ccccc4n3)ccc2c1	-165%	?	10µM*	26%	.
Cc1cccc2cc(CN(Cc3ccco3)C(c3nnnn3CCc3ccccc3)C(C)C)c(=O)[nH]c12 (centres undefined)	-17%[10 µM]	13µM*	12%[38.3 µM]	1%[9.22 µM]	.
COC(=O)c1ccc2c(=O)n(CC3CCCO3)c(SCC(=O)Nc3ccccc3Cl)nc2c1 (centres undefined)	10%[10 µM]	-17%[46.1 µM]	-5%[38.3 µM]	12%	.
O=[N+]([O-])c1ccc(O)c(-c2nc(-c3ccccc3)c(-c3cccs3)[nH]2)c1	-57%	?	8%[38.3 µM]	7.9µM*	.
N#C/C(=C\C1=C(N2CCOCC2)C(=C/c2cccc([N+](=O)[O-])c2)/CC1)C(=O)Nc1ccccc1F	23%[10 µM]	-13%	1%	-5%	3.5µM*
C=C(C(=O)OC)C(NC(=O)OC)c1ccccc1 (centres undefined)	2%	.	5%	.	0%
COc1ccc(-c2nc3cnc(N(C)C)nc3n(Cc3ccc(F)cc3)c2=O)cc1	1%	.	-11%	.	.
C[C@@]12CCC(=O)C=C1CC[C@H]1[C@H]3CC[C@](O)(C(=O)CO)[C@]3(C)CC[C@@H]12	-20%[1.9 µM]	.	.	.	.
COc1cccc2cc(C(=O)NCc3ccco3)c(=O)oc12	14%[10 µM]	7%	11µM*	9%	6%
COc1ccc(N=Nc2ccc(O)c3ncccc23)cc1	-33%[10 µM]	-13%	.	-19%[9.22 µM]	?
CCCCc1nc2c(c3c1C[C@H](C)OC3)CN(S(=O)(=O)c1ccc(C#N)cc1)CC2	-33%[10 µM]	.	9%	.	.
C=CCNc1nc(-c2sc(NC(C)=O)nc2C)cs1	-34%	-9%[46.1 µM]	46%[38.3 µM]	13µM*	.
